High-throughput results as filed in PubChem.
An excerpt weighted towards active compounds, which were near 5.7% of everything screened.
S2 tox: cell viability loss in ATXN counter-screen; S2 cells (HEK-293 line with an ATXN2-luciferase reporter) viability, CellTiter-Fluor protease fluorescence, 24 h; Potency, µM (top dose mostly 56.7 µM), usual class: cytotoxic; 0.49% of 400,000 active; AID 651635; further: nearly all actives have a fitted effect of over 40% in size
HepG2 tox: HepG2 cytotoxicity, counter-screen for TGF-b inhibitors | Potency, µM (highest dose often 46.1 µM), actives largely listed as cytotoxic | 0.76% of 410,000 active | HepG2 CAGA-GFP viability, ATP luminescence, 18 h | AID 588856
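HepG2 CAGA-GFP cells (1000/well, DMEM with 1% FBS) received compound, then TGF-beta at 500 pg/mL final, and were incubated 18 hours at 37 degrees C. Viability was read by CellTiter-Glo luminescence. Media-only wells were set as complete cell-killing and DMSO as no toxicity.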
ATXN2 expr inh: inhibitors of ATXN2 expression; HEK-293 ATXN2-luciferase reporter, luminescence, 24 h; Potency, µM (doses to about 57 µM), hits mostly inhibitors; 0.72% of 360,000 active; further: nearly all actives have a fitted effect of over 55% in size
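qHTS (up to 57 uM final) was run with 24 h compound exposure of reporter cells at 37 °C. Each well was multiplexed: SteadyGlo luminescence measured ATXN2-luciferase expression after a fluorogenic Gly-Phe-AFC viability readout (25 uM final).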
TGFb SMAD3 inh: TGF-b pathway inhibition; HepG2 CAGA-GFP TGF-b/SMAD3 reporter, GFP fluorescence, 18 h; TGF-beta stimulated, 500 pg/mL final; Potency, µM (top dose mostly 46.1 µM), most hits filed as inhibitors; 1.2% of 410,000 active; AID 588855; further: nearly all actives have a fitted effect of over 65% in size
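Inhibition was scored as loss of TGF-beta-induced (500 pg/mL final, 18 hours, 37 degrees C) GFP in HEPG2 cells carrying a CAGA-GFP reporter, in DMEM with 1% FBS. Well GFP was summed per cell; Activity was normalised to unstimulated and stimulated DMSO wells, then concentration-response fitting.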
IL1B secr inh: inflammasome signaling inhibition, IL-1 beta readout. activity change, % at 57.5 µM. 4.7% of 360,000 active. THP-1 LPS/ATP IL-1B secretion, AlphaLISA, 16 h; active compounds read low. AID 743279; in the data active means activity change below about -50%; inconclusive means mostly about -30% to -49%
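THP-1 cells pretreated 1 hr with compounds (up to 57.5 uM final), then stimulated with LPS (250 ng/mL final) plus ATP (1.25 mM final); secreted IL-1B measured by AlphaLISA after 16 hr, decreased signal indicating inhibition.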
Hits are given with their value; 0 = inactive; ? = inconclusive; - = not tested or not shown; ! = not active in a repeat; [ ] = dose if it differs, or a comment. Unless noted, the call rests on the fitted dose curve; in most records, active means well fitted curve in the direction sought with a large enough effect; inconclusive means small, poorly fitted or top-dose-only effect, or another doubt; inactive means no such curve, though single readings can be large; an effect the other way counts as inactive or inconclusive.

SMILES | S2 tox | HepG2 tox | ATXN2 expr inh | TGFb SMAD3 inh | IL1B secr inh
CCCCc1n(CC(=O)c2ccc(Cl)cc2)c2ccccc2[n+]1C | 0 | 0 | 0 | 0 | -68
COc1ccc(C(=O)Cn2c(NCCCO)nc3ccccc32)cc1 | 0 | 0 | - | 0 | ?
CCOC(=O)c1c(C)oc2nc(C)nc(N3CCN(c4cccc(C)c4C)CC3)c12 | 0 | 0 | 0 | 0 | -
CCN1/C(=C/c2ccc3cc(C)ccc3[n+]2C)Sc2ccc3sccc3c21 | - | 0 | - | 0 | 0
COC(=O)c1ccc(Oc2cc(C)nc(NCc3ccccc3)n2)cc1 | 0 | 0 | 0 | 0 | 0
CCOc1ccc(NC(=O)CN2C(=O)CC(C)Sc3ccccc32)cc1 (centres undefined) | ? | 0 | 0 | 0 | -
O=C(CSc1ncn[nH]1)N1N=C(c2ccc(Cl)cc2)CC1c1ccco1 (centres undefined) | 0 | 0 | 0 | ? | -52.6
CCNC(=O)CC1SC(=Nc2ccc(Cl)cc2)N(CC)C1=O (centres undefined) | 0 | 13µM | - | ? | 0
CCC1(C)Cc2ccccc2-c2nc(NCCCO)n(C)c(=O)c21 (centres undefined) | 0 | 0 | 0 | 0 | 0
Nc1nonc1N/N=C\c1ccccc1 | 0 | 0 | 0 | 0 | 0
Oc1ccc(-c2n[nH]c(C(F)(F)F)c2-c2ccccc2)c(O)c1 | 0 | 0 | 0 | ? | -78
COc1ccc(-n2cc(CNCCc3nc(C)cc(C)n3)c(-c3ccccc3Cl)n2)cc1 | ? | 0 | 0 | ? | ?
CCN(CC)C(=O)[C@H]1C[C@H](CC(=O)NC/C=C(\C)CCC=C(C)C)C(=O)N2CCc3c([nH]c4ccc(Cl)cc34)[C@]12C | 0 | 0 | 0 | ? | 0
CCOC(=O)N1CCC(NC(=S)Nc2ccc3nc(N4CCN(C)CC4)cc(C)c3c2)CC1 | ? | 0 | 0 | ? | -100.2
CCC(CO)Oc1cc(NCc2cccnc2)c2ncn(C(C)C)c2c1 (centres undefined) | 0 | 0 | 0 | 0 | 0
CCN1C(C(=O)c2ccccc2)=C(OC(=O)C(C)C)c2ccccc2S1(=O)=O | 0 | 0 | 0 | 11.2µM | -
COc1nc(N)nc2nc[nH]c12 | 0 | 0 | 0 | 0 | -77
Cc1cccc(Oc2nc(-c3ccncc3)nc3ccccc23)c1 | 0 | 0 | 0 | ? | 0
CCCCc1ccc(NC(=O)COC(=O)c2ccccc2OCC(=O)Nc2ccc(Br)cc2)cc1 | - | 0 | - | 0 | -
Cc1cccc(Nc2nc(N)c([N+](=O)[O-])c(N3CCC(C)CC3)n2)c1 | 0 | 0 | 0 | 14µM | -90
Oc1ccccc1N=Cc1c(O)ccc2oc3c(c12)CCCC3 | ? | 0 | - | 12.6µM | 0
Cc1ccc(C(=O)N2CCN(Cc3ccc4c(c3)OCO4)CC2)c(Cl)c1 | ? | 0 | 0 | ? | -59
Cc1cc(N2CCCC2)c(F)cc1/C=C\[N+](=O)[O-] | - | 0 | 0[11.3 µM] | 11µM | -68
COc1ccccc1CN1CCC2(CC1)c1ccccc1[C@@H](NC(=O)c1ccco1)[C@@H]2OC | 0 | - | - | - | -
Cc1ccc(NC(=O)CSc2ncccn2)cc1F | 0 | 0 | - | 0 | 0
SMILES | S2 tox | HepG2 tox | ATXN2 expr inh | TGFb SMAD3 inh | IL1B secr inh
NC(=O)N/N=C\c1cc(Br)ccc1O | - | 0 | ? | 0 | 0
CCOCCCNC(=O)Cn1nc(C)n2c(cc3cc(C)ccc32)c1=O | - | 0 | - | 0 | -
CCOc1ccc(C(=O)Nc2cc(C)ccn2)cc1 | 0 | 14µM | ? | 0 | 0
O=C(CCCN1CCC(O)(c2ccc(Cl)cc2)CC1)c1ccc(F)cc1 | 0 | 0 | ? | 0 | -68
COc1cc(CNc2ccc3[nH]c(=O)[nH]c3c2)cc(Br)c1OCC(=O)NC(C)(C)C | 0 | 0 | 0 | 0 | -68
O=C(NCCO)C(=O)Nc1cc2c3c(c1)CC(=O)N3CCC2 | 0 | 0 | - | 0 | 0
CCCn1c(=O)c2ccccc2n2c(SCCOc3ccc(OC)cc3)nnc12 | 0 | 0 | 0 | 0 | 0
Cc1ccnc(NC(=O)c2ccc(S(=O)(=O)N3CCCCCC3)cc2)c1 | 0 | 2.2µM | 0 | 0 | 0
Cc1cccc(Cc2c(C)nc3nc(SCc4cccc(F)c4)nn3c2C)c1 | 0 | 0 | 0 | ? | -
COC(=O)CNC(=O)CSc1nc2sc(-c3ccccc3)cc2c(=O)n1-c1ccccc1 | 0 | 0 | 0 | 0 | -66
Cc1nn(C)cc1CN1CCCC(C(=O)c2ccc(-c3ccccc3)c(F)c2)C1 (centres undefined) | ? | 0 | - | 0 | -57
O=[N+]([O-])c1ccc(O)c(C2=NNC(c3ccccc3F)C2)c1 (centres undefined) | 0 | 0 | ? | 13µM | -58
Cc1cc(C(F)(F)F)c(C#N)c(SCC(=O)Nc2nc3cc(Br)ccc3s2)n1 | - | 0 | - | 0 | -146
COc1ccc(Nc2nc(Cl)nc(Nc3ccc(OC)cc3OC)n2)c(OC)c1 | ? | 0 | 0 | 0 | -50
Nc1ncc(Br)cc1S(=O)(=O)NCCC(=O)Nc1cccc(Cl)c1 | 0 | 0 | ? | 0 | -61
CCC(CO)Oc1cc(NCc2cccc(Cl)c2)c2ncn(C(C)C)c2c1 (centres undefined) | ? | 0 | ? | 20µM | 0
O=C(NCCc1ccc(Cl)cc1)c1nnc(Cc2ccc(Cl)cc2)o1 | 0 | 0 | 0 | 0 | 0
CCCN(CCC)C(=O)CSc1nc2ccccc2c(=O)n1Cc1ccco1 | - | 0 | - | - | -
COc1ccc(C=C(C(=O)c2ccccc2)C(=O)c2ccccc2)cc1 | 0 | 11µM | 0 | ? | -82
Cc1ccc(C2=NNC(=Nc3ccc(F)cc3)SC2)cc1 | 0 | 0 | 0 | 0 | -74
O=C(c1ccccc1)N1N=C(c2ccccc2)CC1c1ccccc1O (centres undefined) | 0 | 0 | 0 | ? | -108
CCN(CC)CCNC(=O)Nc1ccc2c(c1)N(Cc1ccccc1)C(=O)c1ccccc1S2 | - | 0 | - | - | -
CCOc1ccccc1N1CCN(C/C=C/c2ccc(N(C)C)cc2)CC1 | 0 | 0 | 0 | 0 | 0
CNC(=O)CCc1nc(-c2ccc(C(C)(C)C)cc2)no1 | 0 | 0 | 0 | 0 | 0
CCCn1c(=O)c2sccc2n2c(CCCC(=O)Nc3cccc(CC)c3)nnc12 | - | 0 | - | ? | -
Cn1c(N2CCN(C(c3ccccc3)c3ccccc3)CC2)nc2ccccc21 | 0 | 0 | ? | ? | -84.1
CC1=CC(C)(C)Nc2ccc(OC(=O)c3cccnc3)cc21 | ? | 13µM | ? | 0 | -98
